# According to PubChem BioAssay (EPA / NIEHS):
# A structure can be active in one record and inactive in another. Calls of active or inactive are those of the source. The calls were made as follows: active = hit-call score of the fitted dose curve at least 0.9, where 1 is the maximum; inconclusive = response in the unintended direction; inactive = score below 0.9.
# Assay: CPHEA_Stoker_NIS_Cytotoxicity: Cytotoxicity Assessment for CPHEA's Radioactive Iodide Uptake (RAIU) Assay for Sodium/Iodide Symporter (NIS) Inhibition, Stoker and Laws Labs (AID 2283897);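 as to AC50: active means loss of ATP signal versus DMSO meaning cytotoxicity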
# Outline: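 CellTiter-Glo ATP luminescence gauged viability in HEK293T cells expressing human NIS after 2 h chemical exposure. Concentrations ran 0.001–100 uM in 0.5% DMSO; DMSO served as baseline for the loss-of-signal fit.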
SMILES,AC50,outcome
O=C(c1ccc(OCCN2CCCCC2)cc1)c1c(-c2ccc(O)cc2)sc2cc(O)ccc12,9.92 µM (active),–
COC(=O)C(C)Oc1ccc(Oc2ncc(C(F)(F)F)cc2Cl)cc1 (stereo not drawn),–,inactive
c1ccc(Cc2ccccc2)cc1,–,inactive
O=C(OCc1ccccc1)c1ccccc1O,–,inactive
CCCCCCCCCO,–,inactive
[Na+],–,inactive
C#C[C@]1(O)CC[C@H]2[C@@H]3CCc4cc(O)ccc4[C@H]3CC[C@@]21C,–,inactive
O=c1cc(-c2ccc(O)cc2)oc2cc(O)cc(O)c12,–,inactive
CC/C(=C(\c1ccccc1)c1ccc(OCCN(C)C)cc1)c1ccccc1,36.2 µM (active),inactive
CCCCCCOc1ccc(O)cc1,–,inactive
CCCCCC(=O)O[C@]1(C(C)=O)CC[C@H]2[C@@H]3CCC4=CC(=O)CC[C@]4(C)[C@H]3CC[C@@]21C,–,inactive
CCCCCCCCOS(=O)(=O)O,–,inactive
CCCCCC1CCC(=O)O1 (stereo not drawn),–,inactive
CC(=O)C1=C(C)[C@@H]2C[C@@]3(C1)[C@H](C)CC[C@H]3C2(C)C,–,inactive
CCCCCCCCCCCCOCCOS(=O)(=O)O,–,inactive
CCCCCCCCCOS(=O)(=O)O,–,inactive
CC(=O)OC(C)(C)C,–,inactive
